About 79,000 compounds went through this panel and 15% of them were active in at least one assay; those are over-represented in the sample as a whole. The source made the active and inactive calls. Cut-off read from the data, not from the text of the source: active = growth inhibition above about 70%; inactive = the rest.
Legend:
[1] = NCI Yeast Anticancer Drug Screen. Data for the rad50 strain (AID 155);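 note: 0% = growth of vehicle-only cultures of the same strain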; conditions: S. cerevisiae rad50 strain growth inhibition, active compounds read high
Method in brief: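 Inhibition values express reduced yeast growth in compound-treated cultures relative to vehicle-treated controls.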

[2] = NCI Yeast Anticancer Drug Screen. Data for the mec2-1 strain (AID 157); conditions: S. cerevisiae mec2-1 strain, active compounds read high
Method in brief: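 Using mec2-1 yeast: add compound, measure growth, express inhibition versus vehicle-treated cultures.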

[3] = NCI Yeast Anticancer Drug Screen. Data for the sgs1 mgt1 strain (AID 161);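 note: 0% = growth of cultures given vehicle only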; conditions: S. cerevisiae sgs1 mgt1 strain, active compounds read high
Method in brief: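 Growth of a repair-deficient yeast mutant was monitored after compound treatment and expressed as inhibition relative to vehicle-treated cultures.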

[4] = NCI Yeast Anticancer Drug Screen. Data for the cln2 rad14 strain (AID 165);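 note: 0% = growth equal to vehicle treated cultures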; conditions: S. cerevisiae cln2 rad14 strain, active compounds read high
Method in brief: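 Yeast strain cln2 rad14, bearing defects in cell cycle control and DNA repair, serves as the test system; values reflect growth inhibition compared with vehicle.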

[5] = NCI Yeast Anticancer Drug Screen. Data for the bub3 strain (AID 167); conditions: S. cerevisiae bub3 mutant strain, active compounds read high
Method in brief: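 Steps: expose the mutant yeast strain to compound; grow alongside vehicle-treated cultures; measure growth; express inhibition against the vehicle cultures.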

[6] = NCI Yeast Anticancer Drug Screen. Data for the mlh1 rad18 strain (AID 175); conditions: S. cerevisiae mlh1 rad18 strain growth inhibition, active compounds read high
Method in brief: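 Steps: expose repair-defective yeast to compound; measure growth; express inhibition against vehicle-treated controls.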

[7] = at 5.0 µM (retest, dose inferred, filed as 0.5)
[8] = at 50.0 µM (retest, dose inferred, filed as 5.0)

Row | Compound | growth inhibition [1, 7] | growth inhibition [1, 8] | growth inhibition ([1]; at 50.0 µM) | growth inhibition [2, 7] | growth inhibition [2, 8] | growth inhibition ([2]; at 50.0 µM) | growth inhibition [3, 7] | growth inhibition [3, 8] | growth inhibition ([3]; at 50.0 µM) | growth inhibition [4, 7] | growth inhibition [4, 8] | growth inhibition ([4]; at 50.0 µM) | growth inhibition [5, 7] | growth inhibition [5, 8] | growth inhibition ([5]; at 50.0 µM) | growth inhibition [6, 7] | growth inhibition [6, 8] | growth inhibition ([6]; at 50.0 µM)
1 | CN(C(=S)c1ccccc1)c1ccccc1 | -166% (inactive) | -132% (inactive) | 97.4% (active) | -45% (inactive) | -56% (inactive) | 82% (active) | -63% (inactive) | -61% (inactive) | 69.2% (inactive) | -61% (inactive) | -65% (inactive) | 58.7% (inactive) | -81% (inactive) | -80% (inactive) | 96.6% (active) | -150% (inactive) | -131% (inactive) | 91.7% (active)
2 | O=C(c1ccco1)N(C(=S)N1CCN(c2ccccn2)CC1)c1ccccc1 | 3% (inactive) | 76% (active) | 77.2% (active) | 8% (inactive) | 51% (inactive) | 47.4% (inactive) | -1% (inactive) | 71% (active) | 63.4% (inactive) | 31% (inactive) | 53% (inactive) | 36.5% (inactive) | -2% (inactive) | 60% (inactive) | 53% (inactive) | -2% (inactive) | 78% (active) | 57.4% (inactive)
3 | CCCOc1ccc(-c2nc(-c3ccc(N=Cc4ccc(N(CCOS(C)(=O)=O)CCOS(C)(=O)=O)cc4C)cc3)cs2)cc1 | 13% (inactive) | 82% (active) | 84.7% (active) | 7% (inactive) | 83% (active) | 76.8% (active) | 8% (inactive) | 89% (active) | 46.5% (inactive) | 7% (inactive) | 53% (inactive) | 24.6% (inactive) | -3% (inactive) | 2% (inactive) | 37% (inactive) | 50% (inactive) | 95% (active) | 92.4% (active)
4 | CCC(CC)(C(=O)Nc1ccc2c(c1)c(=O)c1ccccc1n2C)C(=O)Nc1ccc2c(c1)c(=O)c1ccccc1n2C | 7% (inactive) | 97% (active) | 97% (active) | -3% (inactive) | 86% (active) | 77.7% (active) | -25% (inactive) | 71% (active) | 70.8% (active) | -4% (inactive) | 75% (active) | 73% (active) | -10% (inactive) | 78% (active) | 61.2% (inactive) | -6% (inactive) | 92% (active) | 95.7% (active)
5 | Oc1c(Br)cc(Cl)cc1C(c1cc(Cl)cc(Br)c1O)C(Cl)(Cl)Cl | 0% (inactive) | 98% (active) | 96% (active) | 2% (inactive) | 99% (active) | 98.2% (active) | 3% (inactive) | 99% (active) | 97.8% (active) | -5% (inactive) | 98% (active) | 97.2% (active) | -1% (inactive) | 98% (active) | 97.1% (active) | 5% (inactive) | 98% (active) | 90.8% (active)
